Results filed as inconclusive are left out. Where a call stands in place of a potency, no number is given. Activity calls are given as the source filed them. The call rests on the fitted dose curve; in most records, active means well fitted activation curve with a large enough effect; inconclusive means small, poorly fitted or top-dose-only effect; inactive means flat fitted curve, though single readings scatter.
experiment: Validation screen for small molecules that induce DNA re-replication in MCF 10A normal breast cells (AID 463097); details: MCF 10A cells, DNA re-replication phenotype imaging; series mostly up to 46.1 µM; further: nearly all actives have a fitted effect of over 60% in size
From the text: NIH Molecular Libraries Probe Production Network [MLPCN]
NIH Chemical Genomics Center [NCGC]
Assay Provider: Melvin DePamphilis, NICHD, NIH
Eukaryotic cells normally restrict genome duplication to once per cell division. When this process is aberrant, DNA re-replication occurs when cells reinitiate DNA replication before the first round of replication is complete. DNA re-replication induces the DNA damage response, arrests cell proliferation, and triggers apoptosis. The cell cycle components cyclin A, Cdt-1, Cdc6 and geminin are critical regulators of this process and their misregulation results in DNA re-replication in normal and cancer cells. To identify compounds that induce re-replication in normal cells, an image-based assay was used to measure DNA content of nuclei, as detected by the fluorescent DNA binding dye, Hoechst. Cell nuclei were imaged by a fluorescence scanning plate imager and compounds that induce DNA re-replication were identified by the increase of nuclei with elevated fluorescence intensity.
For screening, 250 cells in 5 uL/well were dispensed into black clear 1536-well plates (Aurora) using a solenoid-based dispenser. Following transfer of 23 nL compound or DMSO vehicle by a pin tool, the plates were incubated 48 hr at 37 C and 5% CO2. After addition of 1 uL/well Hoescht stain, the plates were incubated 40 min at 37 C, 5% CO2 and total intensity of fluorescent objects (nuclei) were enumerated by an Acumen Explorer Ex3 (TTP LabTech) fluorescence scanning plate imager (405 nm excitation, 500-530 nm emission).
Keywords: NIH Roadmap, MLPCN, MLI, MLSMR, qHTS, NCGC, DNA replication, cancer
Potency means the concentration at half of the fitted maximal effect.

Q: Which Potency does the source give for `CC/C(=C(\c1ccccc1)c1ccc(OCCN(C)C)cc1)c1ccccc1` here?
A: 17.8 µM (active)

Q: With `O=C1NC(=O)C(c2ccccc2)(c2ccccc2)N1` as the compound, how does the Potency read?
A: inactive

Q: Which Potency does the source give for `CC(=O)c1ccc(S(=O)(=O)NC(=O)NC2CCCCC2)cc1` here?
A: inactive

Q: For `COC(=O)[C@@H]1[C@H]2C[C@H]3c4[nH]c5ccccc5c4CCN3C[C@@H]2CC[C@@H]1O`, which Potency is on record?
A: inactive

Q: Which Potency does the source give for `CC(=O)N[C@@H](CS)C(=O)O` here?
A: inactive

Q: For `O=C1NCC2(CCN(CCc3ccccc3)CC2)O1`, which Potency is on record?
A: inactive

Q: With `Cc1cccc(C)c1OCC(C)N` (stereo not given) as the compound, how does the Potency read?
A: inactive

Q: For `CC(C)OC(=O)C(C)(C)Oc1ccc(C(=O)c2ccc(Cl)cc2)cc1`, which Potency is on record?
A: inactive

Q: For `O=c1c(-c2ccc(O)cc2)coc2cc(O)ccc12`, which Potency is on record?
A: inactive

Q: Which Potency does the source give for `CCN(CC)CCNC(=O)c1ccc(N)cc1` here?
A: inactive

Q: Which Potency does the source give for `CCN1CCC[C@H]1CNC(=O)c1cc(S(N)(=O)=O)ccc1OC` here?
A: inactive

Q: Which Potency does the source give for `NCCS` here?
A: inactive

Q: Which Potency does the source give for `CC(C)NCC(O)COc1cccc2[nH]ccc12` (stereo not given) here?
A: inactive

Q: For `NC(N)=Nc1nc(CSCC/C(N)=N/S(N)(=O)=O)cs1`, which Potency is on record?
A: inactive

Q: With `O=C(O)CCc1nc(-c2ccccc2)c(-c2ccccc2)o1` as the compound, how does the Potency read?
A: inactive

Q: Which Potency does the source give for `CC(C)(C)c1ccc(C(O)CCCN2CCC(C(O)(c3ccccc3)c3ccccc3)CC2)cc1` (stereo not given) here?
A: 11.2 µM (active)

Q: Which Potency does the source give for `C[N+](C)(C)CCCCCC[N+](C)(C)C` here?
A: inactive

Q: With `CCCNC(=O)NS(=O)(=O)c1ccc(Cl)cc1` as the compound, how does the Potency read?
A: inactive

Q: Which Potency does the source give for `CCCCC1C(=O)N(c2ccccc2)N(c2ccccc2)C1=O` here?
A: inactive

Q: For `COc1ccccc1N1CCN(CCCNc2cc(=O)n(C)c(=O)n2C)CC1`, which Potency is on record?
A: inactive

Q: With `CC(=O)CCCCn1c(=O)c2c(ncn2C)n(C)c1=O` as the compound, how does the Potency read?
A: inactive

Q: For `Clc1ccc(Cn2c(CN3CCCC3)nc3ccccc32)cc1`, which Potency is on record?
A: inactive

Q: For `CCN(CC)C(=O)c1ccc(O)c(OC)c1`, which Potency is on record?
A: inactive

Q: For `CN(C)CCC(c1ccccc1)c1ccccn1` (stereo not given), which Potency is on record?
A: inactive

Q: Which Potency does the source give for `CCN(CC)CCOC(=O)c1ccc(N)cc1` here?
A: inactive
